Reference: PubChem BioAssay (NCI)
About 79,000 compounds went through this panel and 15% of them were active in at least one assay; those are over-represented in the sample as a whole. A number with no mark means an inactive call. Activity calls are given as the source filed them. No stated cut-off is given here; in the data, active means growth inhibition above about 70%; inactive means the rest.

Assays:
[1] = NCI Yeast Anticancer Drug Screen. Data for the rad50 strain (AID 155);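 further: 0% = growth of vehicle-only cultures of the same strain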; conditions: S. cerevisiae rad50 strain growth inhibition, stronger effect = higher value
Procedure, shortened: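 Inhibition values express reduced yeast growth in compound-treated cultures relative to vehicle-treated controls.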

[2] = NCI Yeast Anticancer Drug Screen. Data for the mec2-1 strain (AID 157); conditions: S. cerevisiae mec2-1 strain, stronger effect = higher value
Procedure, shortened: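 Mutant yeast (mec2-1) grown with compound; growth inhibition relative to vehicle control reported.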

[3] = NCI Yeast Anticancer Drug Screen. Data for the sgs1 mgt1 strain (AID 161);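 further: 0% = growth of cultures given vehicle only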; conditions: S. cerevisiae sgs1 mgt1 strain, stronger effect = higher value
Procedure, shortened: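 Yeast cells carrying a defined DNA-repair defect were exposed to test compounds. Growth inhibition was measured relative to vehicle-treated controls.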

[4] = NCI Yeast Anticancer Drug Screen. Data for the cln2 rad14 strain (AID 165);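 further: 0% = growth equal to vehicle treated cultures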; conditions: S. cerevisiae cln2 rad14 strain, stronger effect = higher value
Procedure, shortened: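 Readout is yeast growth inhibition versus vehicle-treated controls, using a strain with cln2 and rad14 alterations exposed to compound.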

[5] = NCI Yeast Anticancer Drug Screen. Data for the bub3 strain (AID 167); conditions: S. cerevisiae bub3 mutant strain, stronger effect = higher value
Procedure, shortened: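 Steps: expose the mutant yeast strain to compound; grow alongside vehicle-treated cultures; measure growth; express inhibition against the vehicle cultures.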

[6] = NCI Yeast Anticancer Drug Screen. Data for the mlh1 rad18 strain (AID 175); conditions: S. cerevisiae mlh1 rad18 strain growth inhibition, stronger effect = higher value
Procedure, shortened: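 Genetically defined yeast (DNA repair-deficient) exposed to compounds; growth inhibition determined relative to vehicle.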

[7] = at 5.0 µM (retest, dose inferred, filed as 0.5)
[8] = at 50.0 µM (retest, dose inferred, filed as 5.0)

| SMILES | growth inhibition [1, 7] | growth inhibition [1, 8] | growth inhibition ([1]; at 50.0 µM) | growth inhibition [2, 7] | growth inhibition [2, 8] | growth inhibition ([2]; at 50.0 µM) | growth inhibition [3, 7] | growth inhibition [3, 8] | growth inhibition ([3]; at 50.0 µM) | growth inhibition [4, 7] | growth inhibition [4, 8] | growth inhibition ([4]; at 50.0 µM) | growth inhibition [5, 7] | growth inhibition [5, 8] | growth inhibition ([5]; at 50.0 µM) | growth inhibition [6, 7] | growth inhibition [6, 8] | growth inhibition ([6]; at 50.0 µM) |
| --- | --- | --- | --- | --- | --- | --- | --- | --- | --- | --- | --- | --- | --- | --- | --- | --- | --- | --- |
| CC(=O)OC1COC(N2C(=O)C(=O)c3cc(Br)ccc32)C(OC(C)=O)C1OC(C)=O (configuration not stated) | -11% | 20% | 50.7% | 1% | 7% | -12.3% | -16% | 0% | 2.9% | -37% | -4% | 19.1% | -13% | 23% | 25.4% | -2% | 14% | 12.9% |
| Cc1[nH]c2ccccc2c1/C=C1/CCCCCCC1=O | -1% | 45% | 93.8% (active) | -20% | 34% | 93.6% (active) | -11% | 66% | 96.5% (active) | 3% | 24% | 91.6% (active) | -2% | 41% | 93.5% (active) | -7% | 72% (active) | 97.3% (active) |
| O=C(OCc1ccccc1)C(O)c1ccccc1 (configuration not stated) | -2% | 16% | 24.1% | 2% | 6% | -7.1% | -1% | 3% | -14.7% | -4% | 1% | 41.1% | -3% | -2% | 18.4% | -1% | 10% | 16.2% |
| O=C(O)C1(Cc2ccc3c(c2)CCC3)Cc2ccccc2C1=O (configuration not stated) | 9% | 9% | 89.9% (active) | -6% | -6% | 92.4% (active) | 3% | 3% | 87.5% (active) | 3% | 3% | 88.2% (active) | -7% | -7% | 90.2% (active) | 1% | 1% | 87% (active) |
| Cc1cccc(-c2nnc(-c3cccc(C)c3)o2)c1 | 39% | 44% | 54.8% | 30% | 43% | 14.7% | 19% | 47% | 63.6% | 53% | 33% | 43.2% | 54% | 66% | 55% | 32% | 44% | 23.4% |
| CCCCCCCCCCCCCC1=NCC(C)(C)N1 | 83% (active) | 100% (active) | 99.2% (active) | 85% (active) | 100% (active) | 97.3% (active) | 91% (active) | 100% (active) | 99.7% (active) | 66% | 99% (active) | 97.8% (active) | 89% (active) | 100% (active) | 99.7% (active) | 82% (active) | 100% (active) | 99.5% (active) |
| O=[N+]([O-])c1ccc(SCc2ccccc2)c2nonc12 | 13% | 63% | 86.8% (active) | 12% | 99% (active) | 89.5% (active) | 14% | 87% (active) | 88% (active) | 13% | 77% (active) | 88.9% (active) | 11% | 97% (active) | 88.7% (active) | 22% | 81% (active) | 86% (active) |
| N#CC(C#N)=C1C(Br)=CCc2ccccc21 | 100% (active) | 99% (active) | 99.2% (active) | 100% (active) | 100% (active) | 99.3% (active) | 100% (active) | 99% (active) | 99.2% (active) | 100% (active) | 99% (active) | 97.5% (active) | 100% (active) | 99% (active) | 99.2% (active) | 100% (active) | 99% (active) | 99.2% (active) |
| CCCCCCCCCCN1Cc2ccccc2C1 | 77% (active) | 99% (active) | 99% (active) | 68% | 99% (active) | 97.9% (active) | 87% (active) | 99% (active) | 99% (active) | 68% | 99% (active) | 97.5% (active) | 85% (active) | 99% (active) | 98% (active) | 68% | 99% (active) | 99.3% (active) |
| COC(=O)CCc1c(Cc2ccc[nH]2)[nH]c(C(=O)OCc2ccccc2)c1C | -20% | 91% (active) | 55% | -12% | 92% (active) | 71% (active) | -12% | 94% (active) | 69% | -32% | 95% (active) | 77.5% (active) | -35% | 92% (active) | 76.3% (active) | -5% | 94% (active) | 74.8% (active) |
| OC12C3C4CC5C(C4[C@@H]1Br)C2[C@@](O)(c1c(F)c(F)c(F)c(F)c1F)C53 (some centres not stated) | 8% | 21% | 27.2% | 3% | 8% | 11.6% | 3% | 3% | 27.6% | 3% | 12% | 22.2% | 8% | 54% | 79.3% (active) | 8% | 35% | 73.7% (active) |
| c1cc2cc(Cc3ccc4[nH]ccc4c3)ccc2[nH]1 | 21% | 26% | 12.2% | 21% | 36% | 11.4% | 25% | 19% | 13% | 16% | 10% | -1.1% | 12% | 16% | 43.2% | 32% | 41% | 92.2% (active) |
| CCN1/C(=C/C(C)=C/c2sc3ccccc3[n+]2CC)Sc2ccccc21 | 98% (active) | 97% (active) | 92% (active) | 97% (active) | 100% (active) | 94% (active) | 98% (active) | 100% (active) | 94% (active) | 97% (active) | 99% (active) | 93.7% (active) | 98% (active) | 99% (active) | 92.8% (active) | 98% (active) | 99% (active) | 92% (active) |
| O=CNC(CCCC(=O)O)Cc1cc2ccccc2c2ccccc12 (configuration not stated) | 5% | 17% | 94.5% (active) | 13% | 31% | 95% (active) | 5% | 11% | 95.6% (active) | 7% | 22% | 93.7% (active) | -8% | -4% | 94.8% (active) | -3% | 9% | 94.5% (active) |
| Nc1ccc(-c2ccc(N)cc2S(=O)(=O)O)c(S(=O)(=O)O)c1 | 2% | 0% | -27.6% | 0% | -5% | -14.2% | -1% | -1% | -5.9% | -2% | -5% | 23.4% | 2% | 7% | 1.8% | -7% | -4% | -38.7% |
| Cc1nn(C(=S)S)c(C)c1N=Nc1ccc(Br)cc1 | 14% | 97% (active) | 99.4% (active) | 0% | 99% (active) | 99.6% (active) | 8% | 99% (active) | 99.2% (active) | -7% | 98% (active) | 99.4% (active) | -2% | 98% (active) | 82.2% (active) | 0% | 99% (active) | 99.2% (active) |
| CCOC(=O)CN1CCCC(C(=O)CC2(O)C3(Cl)C4(Cl)C5(Cl)C(Cl)(Cl)C6(Cl)C4(Cl)C2(Cl)C6(Cl)C53Cl)C1 (configuration not stated) | 62% | 98% (active) | 52.5% | 54% | 99% (active) | 49.9% | 61% | 99% (active) | 55% | 36% | 99% (active) | 71.2% (active) | 59% | 99% (active) | 48.5% | 87% (active) | 99% (active) | 50.3% |
| COc1ccc(NC(=O)CC(=O)n2nc(-c3ccccc3)c(N=Nc3ccc(C)cc3)c2-c2ccccc2)cc1 | 34% | 34% | 36.9% | 28% | 28% | 5.95% | 19% | 19% | -6.65% | 20% | 20% | 21% | 27% | 27% | 35.1% | 36% | 36% | -3.75% |
| COC1=C(/C(=N/Nc2ccc([N+](=O)[O-])cc2[N+](=O)[O-])c2ccccc2)COC1=O | -2% | -6% | 17.1% | 0% | -4% | 9.25% | -3% | -7% | -8.25% | 4% | 15% | 4.15% | 3% | -3% | 93.3% (active) | 3% | -6% | 4.9% |
